Screens: PubChem BioAssay, Broad Institute
U2OS ROS induce: raises reactive oxygen species in U2OS cancer cells; U2OS ROS induction, H2DCF-DA fluorescence; ROS induction (% of piperlongumine), % at 10 µM; actives 2% (n = 46,000); AID 624156; in the data active = ROS induction above about 79%, passing the limit was not always enough;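 also: 0% = DMSO vehicle median and 100% = reference compound median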
The depositor's hits bear a star. The sample as a whole holds a higher share of hits than the screen did.

SMILES	U2OS ROS induce
C[C@@H]1CCCCO[C@@H](CN(C)S(=O)(=O)c2ccc(F)cc2)[C@@H](C)CN([C@H](C)CO)C(=O)c2cc(NC(=O)Nc3ccc(F)cc3)ccc2O1	7
CCC1c2[nH]c3ccccc3c2CCN1C(=O)c1ccc(Cl)cc1 (stereo unspecified)	23
COc1ccc(S(=O)(=O)N(C)C[C@H]2Oc3ccc(NC(=O)c4ccncc4)cc3CC(=O)N([C@@H](C)CO)C[C@@H]2C)cc1	3
COc1ccc(/C=C2\Oc3cc(O)cc(O)c3C2=O)cc1O	12
NC(=O)CSc1oc(-c2ccccc2)nc1S(=O)(=O)c1ccccc1	0
COC(=O)c1ccccc1NC(=O)COc1ccc([N+](=O)[O-])c(C)c1	138*
COC(=O)CCCCCCC(=O)N/N=C/c1cc(OC)c(O)cc1Br	32
C[C@H](CO)N1C[C@H](C)[C@H](CN(C)Cc2ccc(C(F)(F)F)cc2)Oc2ccc(NC(=O)C3CCCCC3)cc2C1=O	21
COc1ccc(NC(=O)Nc2cccc3c2O[C@@H](CN(C)S(=O)(=O)c2ccccc2)[C@H](C)CN([C@H](C)CO)C3=O)cc1	-8
O=C1c2ccccc2C(=O)N1CCCc1nc(-c2cccc([N+](=O)[O-])c2)no1	1
C[C@@H]1CN([C@@H](C)CO)C(=O)c2cc(NC(=O)Nc3cccc4ccccc34)ccc2O[C@@H]1CN(C)Cc1ccc2c(c1)OCO2	-8
CC[C@]1(O)C[C@H]2CN(CCc3c([nH]c4ccccc34)[C@@](C(=O)OC)(c3cc4c(cc3OC)N(C=O)[C@H]3[C@@](O)(C(=O)OC)[C@H](OC(C)=O)[C@@]5(CC)C=CCN6CC[C@]43[C@@H]65)C2)C1	43
COc1ccc(S(=O)(=O)N(C)C[C@H]2Oc3c(NC(=O)Nc4c(C)noc4C)cccc3C(=O)N([C@@H](C)CO)C[C@@H]2C)cc1	2
N#Cc1c(N)nc(SCC(=O)c2ccc3ccccc3c2)c(C#N)c1-c1cccc(F)c1	23
C[C@H](CO)N1C[C@H](C)[C@H](CN(C)C(=O)Nc2ccccc2)Oc2ncc(-c3cc4ccccc4o3)cc2C1=O	153*
COC(=O)C(CC#Cc1ccc2c(c1)[C@]1(C(=O)N2)[C@H](c2ccc(OCCO)cc2)N2[C@H](c3ccccc3)[C@H](c3ccccc3)OC(=O)[C@H]2[C@@H]1C(=O)N1CCc2cc(OC)c(OC)cc2C1)C(=O)OC	132*
Cc1ccc(S(=O)(=O)Nc2cccc3c2O[C@@H](CN(C)C(=O)Nc2ccccc2)[C@H](C)CN([C@H](C)CO)C3=O)cc1	6
COc1ccc(NC(=O)Nc2cccc3c2O[C@H](CN(C)CC2CC2)[C@@H](C)CN([C@@H](C)CO)C3=O)cc1	0
COc1ccc(/C=C2\CCc3ccccc3C2=O)cc1Cn1cccn1	1
O=c1oc2c(-c3cc(C(F)(F)F)ccc3Cl)cc(O)cc2s1	-10
CC(C)(O)CCc1cc2c(cc1O)O[C@H]1c3ccc(O)cc3OC[C@@H]21	24
COc1cc2cc(C)nc(Cc3cccc4ccccc34)c2cc1OC	64
C[C@@H]1CN([C@H](C)CO)C(=O)c2cc(N(C)C)ccc2O[C@H]1CN(C)S(=O)(=O)c1ccc(Cl)cc1	11
C[C@@H]1CN([C@@H](C)CO)C(=O)c2cccc(NC(=O)Nc3ccc4c(c3)OCO4)c2O[C@H]1CN(C)Cc1ccc(C(F)(F)F)cc1	88*
C=CCN1Cc2ccccc2[C@H]2OC(c3ccc(OCCCO)cc3)=N[C@@]2(CCS(=O)(=O)c2ccccc2)C1=O	113*
SMILES	U2OS ROS induce
Cc1ccc(Cl)cc1N(CC(=O)Nc1c(F)cccc1F)S(C)(=O)=O	156*
Cc1ccc(S(=O)(=O)N(C)C[C@@H]2Oc3ccc(NS(=O)(=O)c4ccc(Cl)cc4)cc3CC(=O)N([C@H](C)CO)C[C@H]2C)cc1	14
COC(=O)c1ccccc1NC(=O)C(C)N(c1ccc(Cl)cc1)S(C)(=O)=O (stereo unspecified)	20
Clc1ccc(CSc2ncccn2)cc1	94*
C[C@@H]1CCCCO[C@@H](CN(C)Cc2ccc(C(F)(F)F)cc2)[C@@H](C)CN([C@H](C)CO)C(=O)c2cc(NC(=O)CCC(F)(F)F)ccc2O1	155*
CCC1=NC(C(F)(F)F)(C(F)(F)F)C2=C(CC(C)(C)CC2=O)N1Cc1ccccc1	120*
Cc1cc(-n2c(SCC(=O)Nc3ccccc3)nnc2-c2cccnc2)ccc1Cl	16
C=C1C(=O)O[C@@H]2/C=C(/C)[C@@H]3C/C=C(/C[C@@H](OC(=O)/C(=C/CO)CO)[C@@H]12)C[C@@](O)(C(C)C)C(=O)O3	27
O=C(CC(C(=O)O)N1CCOCC1)Nc1ccccc1 (stereo unspecified)	-4
C[C@@H]1CN([C@@H](C)CO)C(=O)c2cccc(NS(=O)(=O)c3ccccc3)c2O[C@H]1CN(C)CC1CC1	-5
C[C@H](CO)N1C[C@H](C)[C@H](CN(C)Cc2cccc(C(F)(F)F)c2)Oc2ncc(-c3ccc(F)cc3)cc2C1=O	50
Cc1ccc([N+](=O)[O-])cc1NC(=O)CN(C)S(=O)(=O)c1ccc(Cl)cc1	6
O=C(CSc1nnnn1-c1ccccc1)Nc1cc(Cl)ccc1C(=O)O	154*
C[C@@H]1CCCCO[C@H](CN(C)C(=O)NC2CCCCC2)[C@@H](C)CN([C@H](C)CO)C(=O)c2cc(NS(=O)(=O)c3cccs3)ccc2O1	84*
C=CCNC(=O)[C@H]1[C@@H]2C(=O)O[C@@H](c3ccccc3)[C@@H](c3ccccc3)N2[C@@H](c2ccc(O)cc2)[C@]12C(=O)Nc1ccc(C#Cc3ccc(OC)cc3)cc12	11
C[C@@H]1CN([C@H](C)CO)C(=O)c2cccc(NC(=O)c3ccncc3)c2O[C@H]1CN(C)S(=O)(=O)c1ccc(F)cc1	-5
CCOC(=O)C1=C(C)N(C(=O)Oc2ccccc2)C(SC)=NC1c1ccccc1 (stereo unspecified)	3
C[C@@H]1CN([C@H](C)CO)C(=O)c2cccc(NC(=O)c3nc4ccccc4s3)c2O[C@H]1CN(C)S(=O)(=O)c1cccs1	12
COc1ccc(NC(=O)Cc2nc(-c3ccc([N+](=O)[O-])cc3)cs2)cc1	94*
C[C@@H]1CN([C@@H](C)CO)C(=O)CCCn2nncc2CO[C@H]1CN(C)C(=O)Nc1ccc(N2CCCCC2)cc1	16
COC(=O)c1ccccc1NC(=O)COc1ccc(C)c(C)c1	0
COC(=O)[C@@]1(Cc2ccccc2)COC(c2ccc(OCCCO)cc2)=N1	-1
Cc1ccc(S(=O)(=O)N(C)C[C@H]2OCCCC[C@@H](C)Oc3ccc(NS(=O)(=O)c4c(C)noc4C)cc3C(=O)N([C@H](C)CO)C[C@@H]2C)cc1	4
Cc1noc(C)c1S(=O)(=O)Nc1ccc2c(c1)CC(=O)N([C@@H](C)CO)C[C@@H](C)[C@@H](CN(C)S(=O)(=O)c1ccc(Cl)cc1)O2	27
COc1ccc(CN(C)C[C@H]2Oc3c(NC(=O)Nc4ccc(OC)cc4)cccc3C(=O)N([C@H](C)CO)C[C@@H]2C)cc1	13
Cc1ccc(S[C@]2(C(=O)NCC(F)(F)F)CC(=O)N(C3CCCCC3)[C@@H]2c2ccc(CO)cc2I)cc1	19
CNC[C@H]1Oc2ccc(NS(C)(=O)=O)cc2C(=O)N([C@H](C)CO)C[C@@H]1C	-2
O=C1O[C@@H](c2ccccc2)[C@@H](c2ccccc2)N2[C@@H](c3ccccc3OCCO)[C@]3(C(=O)Nc4ccc(C#CC5(O)CCCCCC5)cc43)[C@@H](C(=O)O)[C@H]12	0
Cc1ccnc(N=Cc2c(C)[nH]n(-c3ccccc3)c2=O)c1	68
